Data: PubChem BioAssay AID485281 (National Center for Advancing Translational Sciences (NCATS), 2010)
Hit rate of the full screen: of about 350,000 compounds, about 260 (0.074%) were called active. Another 8% or so got no clear call; they are omitted. The call rests on the fitted dose curve; in most records, active means well fitted inhibition curve with a large enough effect; inconclusive means small, poorly fitted or top-dose-only effect; inactive means no such curve, though single readings can be large or run the other way. Many of the other results were omitted from the sample, so actives are more common in it than they were.

molecular target: Ferritin light chain (Equus caballus) (UniProt P02791); test: qHTS Assay for Identification of Novel General Anesthetics; conditions: apoferritin/1-aminoanthracene competitive binding, fluorescence; series mostly up to 77.5 µM; activity change, negative = displacement: at the top concentration; further: nearly all actives have a fitted effect of over 20% in size
Excerpt: Source: NIH Chemical Genomics Center [NCGC]
Assay Submitter: Roderic Eckenhoff, University of Pennsylvania
Screening Center PI: Christopher P. Austin, NIH
Probe Development: NIH Chemical Genomics Center [NCGC]
Anesthetic development has remained a largely empirical process. There are growing concerns about the cognitive effects of known general anesthetics and acceleration of the onset of neurodegenerative disease. The compounds' toxicity and multiple specific binding targets in the mammalian brain [4] has made them less attractive as drug leads. In this assay, a GABAergic mimetic model system, apoferritin and a profluorescent 1-aminoanthracene ligand (1-AMA), was used to construct a competitive binding assay for identification of novel general anesthetics. The assay was validated for 1-AMA using other known anesthetics, such as isoflurane (CID:3763) and propofol (CID: 4943), [6].
[1] S.L. Bianchi, T. Tran, C. Liu, S. Lin, Y. Li, J.M. Keller, R.G. Eckenhoff, and M.F. Eckenhoff, Brain and behavior changes in 12-month-old Tg2576 and nontransgenic mice exposed to anesthetics. Neurobiol Aging 29 (2008) 1002-10.
[2] Z. Xie, Y. Dong, U. Maeda, R.D. Moir, W. Xia, D.J. Culley, G. Crosby, and R.E. Tanzi, The inhalation anesthetic isoflurane induces a vicious cycle of apoptosis and amyloid beta-protein accumulation. J Neurosci 27 (2007) 1247-54.
[3] P. Honegger, and J.M. Matthieu, Selective toxicity of the general anesthetic propofol for GABAergic neurons in rat brain cell cultures.
[4] M.F. Eckenhoff, K. Chan, and R.G. Eckenhoff, Multiple specific binding targets for inhaled anesthetics in the mammalian brain. J Pharmacol Exp Ther 300 (2002) 172-9.
[5] C.A. Butts, J. Xi, G. Brannigan, A.A. Saad, S.P. Venkatachalan, R.A. Pearce, M.L. Klein, R.G. Eckenhoff, and I.J. Dmochowski, Identification of a fluorescent general anesthetic, 1-aminoanthracene. Proc Natl Acad Sci U S A 106 (2009) 6501-6.
[6] W.A. Lea, J. Xi, A. Jadhav, L. Lu, C.P. Austin, A. Simeonov, and R.G. Eckenhoff, A high-throughput approach for identification of novel general anesthetics. PLoS One 4 (2009) e7150.
Three uL of reagents (free 1-AMA (50% saturated solution of 1-aminoanthracene
in PBS) in columns 3, 4 as negative control and 1-AMA/apoferritin mixture (10 uM horse-spleen apoferritin in 50% saturated 1-aminoanthracene in PBS) in columns 1, 2, 5-48) was dispensed into 1536-well Greiner black assay plates. Compounds (23 nL) were transferred via Kalypsys pintool equipped with 1,536-pin array (10 nL slotted pins, V&P Scientific, San Diego, CA). Titration of the positive control, propofol, were delivered via pin transfer from separate control plates to the 2nd column of each assay plate. The starting concentration of the control, dissolved in DMSO, was at 160 mM, followed by two-fold dilution points in duplicate, for a total of 16 concentrations. The plates were incubated for 10 min at room temperature, and then read on an EnVision HTS multilabel reader (Perkin-Elmer, Waltham, MA) (end point read, 3 min/plate) using Fura2 BFP excitation filter (380 nm, bandwidth 10 nm) and fluorescein emission filter (535 nm, bandwidth 25 nm) set. A LANCE/DELFIA dichroic mirror with a cutoff wavelength at 400 nm was used to maximize signal accuracy and strength. Vehicle-only plates, with DMSO being pin-transferred to the entire column 5-48 compound area, were inserted uniformly at the beginning and the end of each library in order to monitor for and record any shifts in the background. Activity was computed as the normalized fluorescence response relative to free 1-AMA and 1-AMA/apoferritin complex values. Concentration-effect relationships were derived by using curve fitting algorithms developed in-house (http://ncgc.nih.gov/pub/openhts/). A four parameter Hill equation was fitted to the concentration-response data by minimizing the residual error between the modeled and observed responses.
On the % scale 0 is the no-effect control and ±100 the full control effect; potency means the concentration at half of the fitted maximal effect.

Sequence of Ferritin light chain (Equus caballus) (P02791 2-175 limits assumed): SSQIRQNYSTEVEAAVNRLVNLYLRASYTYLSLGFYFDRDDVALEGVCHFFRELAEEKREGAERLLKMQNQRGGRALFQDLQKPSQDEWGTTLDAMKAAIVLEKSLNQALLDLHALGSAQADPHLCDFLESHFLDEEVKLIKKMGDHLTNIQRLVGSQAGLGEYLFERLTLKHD

Activity change, negative = displacement, inactive:
Cc1ccc(C)c(NC(=O)CSC2=Nc3ccccc3N=C(c3ccc(F)cc3)C2)c1 -1.36%
Cc1cccc2nc(-c3ccc(Cl)s3)c(Nc3ccc4c(c3)OCCO4)n12 58.8%
Cc1ccccc1CNC(=O)C(=O)NCC(c1cccs1)S(=O)(=O)c1cccs1 (centres undefined) 46.9%
Cc1ccc(-c2nnc(SCC(=O)NCc3ccccc3)nc2-c2ccc(C)cc2)cc1 -7.43%
Cc1cc(OCC(=O)NCC2(N(C)C)CCCCC2)cc(C)c1Cl -9.9%
Cc1c(NC(=S)NCc2ccc(F)cc2)cccc1[N+](=O)[O-] -8.7%
O=C(NCC(c1cccnc1)N1CCc2ccccc21)c1cccc(C(F)(F)F)c1 (centres undefined) -10%
O=C(NCc1ccc(F)cc1)c1ccc(Cn2c(SCc3ccc(F)cc3)nc3cccnc32)cc1 -5.12%
CC(Nc1ccc(-c2nc(-c3ccco3)no2)cc1[N+](=O)[O-])c1ccccc1 (centres undefined) -15.1%
CCn1c(C)c(C)c2cc(C(=O)NCCc3cc(OC)ccc3OC)ccc21 -2.71%
COc1ccc(CNC(=O)Cc2coc3ccc(C(C)C)cc23)cc1 3.71%
CCOc1ccccc1C(=O)Nc1ccc2c(c1)N(C)C(=O)c1ccccc1S2 -13.2%
COc1ccc(OCC(=O)Nc2cccc(C(=O)OCc3cc(=O)n4nc(C)sc4n3)c2)cc1 52.4%
COc1ccc(C2C(=O)N(C3CCCCC3)CC(=O)N2Cc2ccccc2Cl)cc1OC (centres undefined) -5.68%
Cn1c(SCC(=O)N2CCCc3ccccc32)ncc(C(=O)Nc2ccc(F)cc2)c1=O -15.9%
Cc1ccc(CN2CCc3nc(N4CCN(C)CC4)ncc3C2)cc1 11.3%
COc1ccc(-c2nc3nc(C)cc(C)n3c2Nc2c(C)cccc2C)cc1 275%
CCc1ccc(NC(=O)c2sc3nc4c(cc3c2N)CN(CC)CC4)cc1 -8.24%
CCOC(=O)c1scc(-c2ccccc2)c1S(=O)(=O)Nc1ccccc1F 57.3%
COc1ccc(C2Sc3ccccc3NC3=C2C(=O)c2ccccc23)c(OC)c1OC (centres undefined) -0.239%
COc1ccc(C)cc1NC(=O)COCc1cc(-c2cccs2)on1 3.35%
COc1ccc(Nc2ncc3c(n2)CCN(C(=O)OC(C)(C)C)C3)cc1 -0.4%
Cc1ccc(-n2ncc3c(NCCCn4ccnc4)ncnc32)cc1Cl -2.7%
Cc1cc(C(=O)Nc2cccc(C(F)(F)F)c2)c2c(C)nn(-c3cccc(F)c3)c2n1 52.9%
COc1ccc(-n2ccn(CC(=O)Nc3ccc(C)c(C)c3)c(=O)c2=O)cc1OC -4.83%
CCOCCc1nn2c(=O)cc(COC(=O)CNC(=O)c3ccc(C(C)(C)C)cc3)nc2s1 -16.9%
Cc1cc(C)cc(-n2ccnc2SCC(=O)Nc2nc3ccccc3s2)c1 60.5%
COCCNS(=O)(=O)c1cc(-c2nn3c(C)nnc3c3ccccc23)ccc1C -12.8%
CCOC(=O)c1ccc(NC(=O)c2c(NCc3cccs3)sc3c2CCCC3)cc1 7.21%
Cc1cc(=O)n(CC(=O)Nc2cccc([N+](=O)[O-])c2)c(-n2nc(C)cc2C)n1 -3.5%
CN1CCN(c2oc(-c3ccc(COc4ccc(Cl)cc4)o3)nc2C#N)CC1 -7.72%
CCOCCCn1c(SCC(=O)Nc2ccc(CC)cc2)nc2ccccc2c1=O -9.21%
CCOc1ccc(NC(=O)CCc2c(C)nn(-c3ccc(N4CCCC4)nn3)c2C)cc1 42.2%
CCOC(=O)C1CCN(c2csc3ccc(C)cc3c2=O)CC1 -6.57%
CCc1ccc(NC(=O)c2cc3c(=O)n(Cc4cccnc4)ccc3nc2C)cc1 -2.71%
CCN(CC)S(=O)(=O)c1nnc(NC(=O)COc2ccccc2Cl)s1 -19.9%
O=C(NCCNc1ccccc1[N+](=O)[O-])c1ccccc1F -17.2%
O=C(CN1c2ccccc2S(=O)(=O)c2ccccc21)Nc1cccc(C(F)(F)F)c1 8.17%
CCOc1ccc(NC(=O)c2c(NC(=O)Cc3ccccc3)sc3c2CCCCC3)cc1 -5.25%
O=C(CCc1nc(CN2CCN(S(=O)(=O)c3ccc(Cl)cc3)CC2)no1)N1CCCCC1 8.4%
Cc1ccc2nc(CN3CCN(S(=O)(=O)c4ccc(C)c(C)c4)CC3)oc2c1 -10.2%
CC(=O)N1CCCc2cc(S(=O)(=O)N3CCC(C(=O)NCc4ccc(C)cc4)CC3)ccc21 -10.5%
NC(=O)Nc1ccccc1C(=O)NCCc1ccccc1 6.37%
CCOC(=O)c1ccc(CN(Cc2ccccc2)S(=O)(=O)c2ccc(Cl)cc2)cc1 52.1%
CCOc1ccc(C(=O)/C=C/c2cn(CC(O)CN3CCCCCC3)c3ccccc23)cc1 (centres undefined) -7.92%
c1ccc2c(NC3C4CC5CC(C4)CC3C5)nc(N3CCOCC3)nc2c1 (centres undefined) 89.7%
Cc1ccc(-c2nc(SCc3ccc(Br)cc3)n3[nH]c(=O)cc3n2)cc1 2.21%

Potency, active:
CCCCCCSc1nsc(N)n1 8.91 µM
Cc1ccc2occ(/C=N/NC(=O)c3ccccc3C)c(=O)c2c1 25.1 µM
